“And” between values parts separate entries of the source, which are not always exact repeats. Equal values may be shown once. Read-outs that look alike come from different tables or passages of the source.
Key:
ERK4 = tested on: T1, ERK4; conditions: concentration: 1 μM, replicates: in singlicate; n = 1
T1 construct: gene MAPK4

ERK5 = tested on: T2, ERK5; conditions: concentration: 1 μM, replicates: in singlicate; n = 1
T2 construct: gene MAPK7

ERK8 = tested on: T3, ERK8; conditions: concentration: 1 μM, replicates: in singlicate, n = 1
T3 construct: gene MAPK15

ERN1 = conditions: concentration: 1 μM, replicates: in singlicate; n = 1
FAK = tested on: T4, FAK; conditions: concentration: 1 μM, replicates: in singlicate; n = 1
T4 construct: gene PTK2

FER = conditions: concentration: 1 μM, replicates: in singlicate, n = 1
FES = conditions: concentration: 1 μM, replicates: in singlicate, n = 1
FGFR1 = conditions: concentration: 1 μM, replicates: in singlicate; n = 1
FGFR2 = conditions: concentration: 1 μM, replicates: in singlicate; n = 1
FGFR3 = conditions: concentration: 1 μM, replicates: in singlicate, n = 1
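Further: KINOMEscan kinase panel screen.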

Compound	%Inh (ERK4) [%]	%Inh (ERK5) [%]	%Inh (ERK8) [%]	%Inh (ERN1) [%]	%Inh (FAK) [%]	%Inh (FER) [%]	%Inh (FES) [%]	%Inh (FGFR1) [%]	%Inh (FGFR2) [%]	%Inh (FGFR3) [%]	%Inh (ERK8; 1 µM)	%Inh (FER; 1 µM)	%Inh (FES; 1 µM)	%Inh (FGFR3; 1 µM)
C[C@@H]1CCN(C(=O)CO)C[C@@H]1N(C)c1ncnc2[nH]ccc12	19	0	9	0	0	8	0	12	7	0	–	–	–	–
COc1ccc(-c2nc3n(c2-c2ccncc2)CCC3)cc1 [SKF-104493]	0	0	–	0	0	–	–	0	0	–	6% and 11%	0% and 33%	10% and 0%	0% and 9%
FC(F)(F)c1ccc(-c2cc(-c3c[nH]nc3-c3ccccn3)ccn2)cc1 [GW599550]	0	0	0	0	0	32	0	5	0	4	–	–	–	–
Nc1nc(-c2ccc3c(N)n[nH]c3c2)cc(N2CCC[C@@H](C(=O)Nc3ccccc3)C2)n1.O=C(O)C(F)(F)F.O=C(O)C(F)(F)F [GSK2288359]	16	0	0	23	0	0	0	0	0	7	–	–	–	–

Source: PMC5540273 (PLoS ONE, 2017)
